Screening results deposited in PubChem BioAssay by several laboratories.
TWEAK Fn14 block = inhibitors of TWEAK-Fn14 signaling, primary screen, luciferase reporter cells, uHTS. TWEAK-stimulated Fn14 reporter cells, luciferase luminescence, 8 h. inhibition, % at 10 µM. actives 2% (n = 360,000). AID 1159606, 2016; in the data active = inhibition above about 50%
HSP90 inh = HSP90 inhibitors, primary screen, cell lysate, luminescence; actives 0.91% (n = 290,000); AID 1789, 2009; Rabbit reticulocyte lysate, luciferase refolding luminescence, 3 h; inhibition, % at 5.6 µM;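 active = inhibition above the screen-wide mean plus 3 SD, computed separately per campaign, cut at about 16% in these data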;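 note: inhibitors lower the luminescence because luciferase stays unfolded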
HSF1 inhib = HSF1 inhibitors in luciferase reporter cells, primary screen, cell-based, NIH3T3, luminescence; NIH3T3-HGL HSE-luciferase, MG132-induced, luminescence 8 h; active compounds read low; activity change, negative = inhibition, % at 7.5 µM (by protocol); actives 0.77% (n = 300,000); AID 2098, 2009;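 active = more than half of replicate wells show activity change below -50%, luminescence cut by over half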;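 note: luciferase reports HSF-1 transcriptional activity via heat shock element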
EBV LMP1 NFkB = EBV LMP1-driven NF-kappaB luciferase reporter inhibitors, primary screen, cell-based, luminescence, single point; LMP1-induced NF-kappaB luciferase reporter cells; inhibition, % at 12.5 µM; actives 0.69% (n = 350,000); AID 504558, 2011; in the data active = inhibition above about 41%
HSF-1 act = HSF-1 activators, primary screen, NIH3T3-HGL cells, MG132 stress, luminescence, single point; NIH3T3-HGL HSF-1 luciferase reporter, 8 h; 100% = twice DMSO control signal; activation, % at 9 µM; actives 1.7% (n = 300,000);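 active = mean replicate activation of at least 50% with a set share of replicates each reaching 50%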
TROY signal inh = inhibitors of TROY-driven NF-kB signaling, primary screen, Q293 LMP1-TROYcd cells, NF-kB luciferase, uHTS; Q293 LMP1-TROYcd NF-kB luciferase reporter, 4 h; inhibition, % at 10 µM; actives 0.98% (n = 360,000); AID 1347056, 2019;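 active = compounds whose plate-normalised and pattern-corrected inhibition of the luciferase reporter signal at the single screening dose is 50% or more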
A number is an active result. Most compounds without a hit are left out; they make up all but 4.7% or so of the library.

What do the screens show for `NC(=O)c1sc2nc3c(c(-c4cccnc4)c2c1N)CCC3`?
TWEAK Fn14 block: inactive; HSP90 inh: inactive; HSF1 inhib: inactive; EBV LMP1 NFkB: inactive; HSF-1 act: inactive; TROY signal inh: inactive

How did Cc1ccc(NC(=O)c2oc3ccccc3c2C)nc1 do in these assays?
TWEAK Fn14 block: inactive; HSP90 inh: inactive; HSF1 inhib: inactive; EBV LMP1 NFkB: inactive; HSF-1 act: 56; TROY signal inh: inactive

What do the screens show for `CC(C)[C@H](NC(=O)OC(C)(C)C)c1nnc(SCC(=O)Nc2ccc(Br)cc2)o1`?
TWEAK Fn14 block: inactive; HSP90 inh: inactive; HSF1 inhib: inactive; EBV LMP1 NFkB: inactive; HSF-1 act: 84; TROY signal inh: inactive

What do the screens show for `CC(=O)N(C)c1ccc(OCC(O)Cn2c3ccc(Cl)cc3c3cc(Cl)ccc32)cc1` (stereo not given)?
TWEAK Fn14 block: inactive; HSP90 inh: inactive; HSF1 inhib: inactive; EBV LMP1 NFkB: inactive; HSF-1 act: 59; TROY signal inh: 63

Results for CCC(c1nnnn1-c1ccc2c(c1)OCCO2)N1CCN(Cc2c(F)cccc2Cl)CC1 (stereo not given) ?
TWEAK Fn14 block: inactive; TROY signal inh: inactive

How did O=C(/C=C/c1ccc(Br)o1)Nc1nccs1 do in these assays?
TWEAK Fn14 block: inactive; HSP90 inh: inactive; HSF1 inhib: inactive; EBV LMP1 NFkB: inactive; HSF-1 act: 83.4; TROY signal inh: inactive

How did c1ccc(-c2nnc(NC3=NCCC3)o2)cc1 do in these assays?
TWEAK Fn14 block: 53; HSP90 inh: 17; HSF1 inhib: inactive; EBV LMP1 NFkB: inactive; HSF-1 act: inactive; TROY signal inh: inactive

What do the screens show for `O=c1c2ccccc2nc(/C=C/c2ccc([N+](=O)[O-])cc2)n1CCCO`?
TWEAK Fn14 block: inactive; HSP90 inh: inactive; HSF1 inhib: inactive; EBV LMP1 NFkB: inactive; HSF-1 act: inactive; TROY signal inh: inactive

How did CCCCn1c(NS(=O)(=O)c2ccccc2)c(S(=O)(=O)c2ccc(C)cc2)c2nc3ccccc3nc21 do in these assays?
TWEAK Fn14 block: inactive; HSP90 inh: 16; HSF1 inhib: inactive; EBV LMP1 NFkB: inactive; HSF-1 act: inactive; TROY signal inh: 70

What do the screens show for `O=C(NC1CCCCC1)c1[nH]c(C(F)(F)F)nc1-c1ccccc1`?
TWEAK Fn14 block: inactive; TROY signal inh: inactive

What do the screens show for `CCCOC1CCCN(C(=O)CCc2nnc(Cc3cccc(C)c3)o2)C1` (stereo not given)?
TWEAK Fn14 block: inactive; HSP90 inh: inactive; HSF1 inhib: inactive; EBV LMP1 NFkB: inactive; HSF-1 act: 63.1; TROY signal inh: inactive

How did COc1cc(/C=C2/CCCC(C(=O)C(F)(F)F)=C2O)ccc1O do in these assays?
TWEAK Fn14 block: inactive; HSP90 inh: inactive; HSF1 inhib: inactive; EBV LMP1 NFkB: inactive; HSF-1 act: inactive; TROY signal inh: inactive

How did CN(C1=C(NC(=O)c2ccccc2)C(=O)c2ccccc2C1=O)C1CCS(=O)(=O)C1 (stereo not given) do in these assays?
TWEAK Fn14 block: inactive; HSP90 inh: inactive; HSF1 inhib: inactive; EBV LMP1 NFkB: inactive; HSF-1 act: 66.0; TROY signal inh: inactive

Results for Oc1ccc2ccccc2c1CN1CCN(c2ccccc2F)CC1 ?
TWEAK Fn14 block: inactive; HSP90 inh: inactive; HSF1 inhib: inactive; EBV LMP1 NFkB: inactive; HSF-1 act: 83.6; TROY signal inh: inactive

What do the screens show for `COc1ccc(C(C)(O)c2nc(-c3ccc(OC)nc3)cs2)cc1` (stereo not given)?
TWEAK Fn14 block: inactive; TROY signal inh: inactive

How did CCOC(=O)C(=CNc1ccc(N2CCOCC2)cc1)C(=O)OCC do in these assays?
TWEAK Fn14 block: inactive; HSP90 inh: inactive; HSF1 inhib: inactive; EBV LMP1 NFkB: inactive; HSF-1 act: inactive; TROY signal inh: inactive

What do the screens show for `Cc1c(C(=O)NCc2cccc(C(F)(F)F)c2)sc(=O)n1Cc1ccc(S(=O)(=O)N(C)C)cc1`?
TWEAK Fn14 block: inactive; TROY signal inh: inactive
